From PubChem BioAssay (EPA / NIEHS)
Activity calls are given as the source filed them. Rule for the calls: active = hit-call score of the fitted dose curve at least 0.9, where 1 is the maximum; inactive = score below 0.9.

Biological target: Estrogen receptor (Homo sapiens) (UniProt P03372)
Experiment: OT_ERa_GFPERaERE_0480: Odyssey Thera (OT) 8-hour HeLa Transcription Induction Assay for Estrogen Receptor (AID 2283381)
Procedure: OT_ERa_GFPERaERE_0480 is a cell-based, single-readout assay that uses HeLa, a human cervix cell line, with measurements taken at 8 hours after chemical dosing in a 384-well plate.OT_ERa_GFPERaERE_0480 is one of one assay component(s) measured or calculated from the OT_ERa_GFPERaERE_0480 assay. It is designed to make measurements of fluorescent protein induction, a form of inducible reporter, as detected with optical microscopy: fluorescence microscopy signals by Microscopy technology.Data from the assay component OT_ERa_GFPERaERE_0480 was analyzed into 1 assay endpoint. This assay endpoint, OT_ERa_EREGFP_0480, was analyzed in the positive analysis fitting direction relative to DMSO as the negative control and baseline of activity. Using a type of inducible reporter, measures of receptor for gain-of-signal activity can be used to understand the reporter gene at the pathway-level as they relate to the gene ESR1. Furthermore, this assay endpoint can be referred to as a primary readout, because the performed assay has only produced 1 assay endpoint. To generalize the intended target to other relatable targets, this assay endpoint is annotated to the nuclear receptor intended target family, where the subfamily is steroidal.
All assay endpoints are quantified using high content image analysis algorithms.

Chain of Estrogen receptor (Homo sapiens) (P03372 whole entry, looked up): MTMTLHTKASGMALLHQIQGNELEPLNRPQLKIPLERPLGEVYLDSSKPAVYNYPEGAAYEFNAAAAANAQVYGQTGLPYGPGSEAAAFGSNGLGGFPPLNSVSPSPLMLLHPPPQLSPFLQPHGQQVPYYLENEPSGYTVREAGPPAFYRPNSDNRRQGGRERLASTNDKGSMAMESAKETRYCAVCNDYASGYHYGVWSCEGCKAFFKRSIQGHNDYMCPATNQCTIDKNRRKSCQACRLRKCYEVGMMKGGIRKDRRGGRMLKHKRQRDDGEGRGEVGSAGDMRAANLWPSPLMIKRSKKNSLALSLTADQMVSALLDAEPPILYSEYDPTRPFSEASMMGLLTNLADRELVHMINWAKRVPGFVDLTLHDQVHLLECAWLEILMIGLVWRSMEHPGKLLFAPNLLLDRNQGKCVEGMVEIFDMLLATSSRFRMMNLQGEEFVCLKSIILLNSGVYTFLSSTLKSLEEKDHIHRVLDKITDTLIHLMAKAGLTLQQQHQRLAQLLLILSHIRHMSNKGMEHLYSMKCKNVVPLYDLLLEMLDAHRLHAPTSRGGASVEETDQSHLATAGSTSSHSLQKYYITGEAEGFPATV

Structure (SMILES)	AC50	outcome
CN(C[C@@H](CC[N+]12CCC(C3CCCCC3)(CC1)CC2)c1ccc(Cl)c(Cl)c1)C(=O)c1cc(C(F)(F)F)cc(C(F)(F)F)c1	12.4 µM (active)	–
CCCCCCCCCCCCO	–	inactive
CCN(Cc1cccnc1)C(=O)c1cccc(Cl)c1[C@]1(C)C(=O)N(Cc2ccc(OC)cc2OC)c2ccc(Cl)cc21	–	inactive
Cc1cc(F)ccc1-c1cc(N2CC[C@@H](O)[C@H]2CO)ncc1N(C)C(=O)C(C)(C)c1cc(C(F)(F)F)cc(C(F)(F)F)c1	–	inactive
COc1cccc([C@H](O)C2CCN(CCc3ccc(F)cc3)CC2)c1OC	–	inactive
COCC(C)OCC(C)OCC(C)O (stereo not given)	–	inactive
CC(C)(C)c1cc(/C=C2\SC(N)=NC2=O)cc(C(C)(C)C)c1O	–	inactive
COc1cc(C(=O)NC2CCN(C)CC2)ccc1Nc1ncc2c(n1)N(C1CCCC1)CC(F)(F)C(=O)N2C	–	inactive
Cc1ccc2oc(CN(Cc3ccccc3)C(=O)Nc3c(F)cc(F)cc3F)c(-c3ccc(Cl)cc3)c2c1	–	inactive
CCCCCCCCOc1ccc(C(=O)c2ccccc2)c(O)c1	–	inactive
Clc1cc(Cl)c2c(c1)N=C1CCCCCN1C2	–	inactive
Cc1cn([C@H]2C[C@H](N=[N+]=[N-])[C@@H](CO)O2)c(=O)[nH]c1=O	–	inactive
OC12N=C(c3ccccc3)SC1Cc1cc(Cl)ccc12 (stereo not given)	–	inactive
Cc1c2ccccc2c(C)c2c1ccc1ccccc12	–	inactive
CCCCCCCCOC(=O)c1cc(O)c(O)c(O)c1	50 µM (active)	–
O=C(O)c1ccccc1-n1cc(C(=O)O)c(=O)c2cc(Nc3c(F)cc(F)cc3Cl)c(Cl)cc21	–	inactive
O=C1c2ccccc2C(=O)N1CCc1noc(-c2ccc(CN3CCCCCC3)s2)n1	–	inactive
O=C(O)c1ccccc1C(=O)OCc1ccccc1	–	inactive
CCN(Cc1cccc(S(=O)(=O)O)c1)c1ccc(C(=C2C=CC(=[N+](CC)Cc3cccc(S(=O)(=O)O)c3)C=C2)c2ccccc2S(=O)(=O)[O-])cc1	–	inactive
Cc1occc1C(=O)Nc1ccc(C(=O)N2CCC(F)(F)/C(=C\C(=O)N3CCC(N4CCCCC4)CC3)c3ccccc32)cc1	–	inactive

Structure (SMILES)	AC50	outcome
CCO[Si](CCCNC(N)=O)(OCC)OCC	–	inactive
CCCC(=O)OCCC(C)C	–	inactive
CC(=O)N1CCN(c2ccc(OC[C@H]3CO[C@](Cn4ccnc4)(c4ccc(Cl)cc4Cl)O3)cc2)CC1	81.2 µM (active)	–
OCCO	–	inactive
Cc1cccc2ccccc12	–	inactive
CN1C(=O)N(c2ccccc2Br)Cc2cnc(Nc3ccc4c(c3)OCC(CO)O4)nc21 (stereo not given)	55.4 µM (active)	–
O=C=NCCCCCCN=C=O	–	inactive
COc1ccc2cc(S(=O)(=O)N[C@H](CC(=O)N[C@H](Cc3ccc(CN4[C@H](C)CCC[C@@H]4C)cc3)C(=O)N(C)C(C)C)c3ccc4c(c3)OCO4)ccc2c1	15.8 µM (active)	–
O=c1[nH]sc2ccccc12	91.7 µM (active)	–
CCOC(=O)O[C@H](C)OC(=O)c1ccc2c(c1)cc(C(=O)NC1CCN(C(C)C)CC1)n2Cc1cc(-c2ccc(Cl)s2)on1	19.6 µM (active)	–
CC1=CC(=O)/C(=C(/C)O)C(=O)O1	–	inactive
O=C(Nc1ccc(Cl)cc1)Nc1ccc(Cl)c(Cl)c1	–	inactive
CCCCCCCCN(C)CCCCCCCC	–	inactive
CN(C)c1ccc(C(=C2C=CC(=[N+](C)C)C=C2)c2ccc(N(C)C)cc2)cc1	–	inactive
c1ccc2ccccc2c1	–	inactive
NC(=O)c1nc(-c2cccc(-c3cc(F)ccc3OCC(F)(F)C(F)(F)F)c2)n[nH]1	–	inactive
O=c1ccc2ccccc2o1	–	inactive
O=CCCCC=O	–	inactive
CCCOC(=O)c1cc(O)c(O)c(O)c1	–	inactive
CC[C@H](NC(=O)c1cc(F)ccc1NS(=O)(=O)c1cccc2cccnc12)c1ccccc1	–	inactive
